# Values joined by “and” are separate entries in the source; they are usually repeats but may differ in a detail not shown here. Equal entries are not always repeated. Results filed as inconclusive are left out. Active and inactive are the calls of the source.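 How the source made its calls, unless noted: active means inhibition above the screen-wide mean plus 3 SD, about 51%; inactive means the rest.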
# How the values were obtained:
# [1] = rapamycin-like changes in RPL19A-GFP expression – cell-based, S. cerevisiae, multiplex flow cytometry, primary screen (AID 1862; in the data active means percent of DMSO control GFP below about 86%;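 further: lower values mimic rapamycin by blocking the RPL19A rise seen in DMSO cells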); conditions: S. cerevisiae RPL19A-GFP strain, flow cytometry fluorescence, 3 h; at 10 µM; stronger effect = lower value
# [2] = TOR pathway GLN3 branch reporter MEP2-GFP changes – S. cerevisiae, multiplex flow cytometry, primary screen (AID 1867;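 active means GFP response, as percent of the DMSO control, above the screen-wide mean plus 3 SD, about 139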;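 further: median GFP channel fluorescence of barcode-gated MEP2-GFP cells measured by flow cytometry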); conditions: S. cerevisiae MEP2-GFP strain, 3 h, at 10 µM, stronger effect = higher value, 100% means same as DMSO wells
# [3] = TOR pathway RTG branch CIT2 reporter changes – S. cerevisiae, GFP fusion, multiplex flow cytometry, primary screen (AID 1870;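 active means percent response above a set limit, the screen-wide mean plus 3 SD, cut at about 130% in these data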;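 further: barcoded CIT2-GFP strain pooled with four other GFP strains with rapamycin as positive control; median GFP fluorescence per well over plate mean of DMSO wells so 100% = DMSO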); conditions: S. cerevisiae CIT2-GFP expression, 3 h, at 10 µM, stronger effect = higher value
# [4] = TOR pathway LAP4-GFP level changes – S. cerevisiae, multiplex flow cytometry, primary screen (AID 1873;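 active means GFP signal, as percent of the solvent control, above the screen mean plus 3 SD, about 149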); conditions: S. cerevisiae LAP4-GFP expression, 3 h, at 10 µM, stronger effect = higher value
# [5] = yeast AGP1-GFP level changes, GLN3 branch – cell-based, multiplex flow cytometry, S. cerevisiae, primary screen (AID 1887;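 active means GFP signal above the screen-wide mean plus 3 SD, that is over about 124.5% of the solvent control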;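 further: AGP1-GFP fusion strain of S. cerevisiae within a five-strain barcoded multiplex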); conditions: 3 h, at 10 µM, stronger effect = higher value
# [6] = reduced mouse 2C T cell binding to pMHC/ICAM-1 vesicles – MLPCN validation set, flow cytometry, LFA-1/ICAM-1 modulator project, pilot screen (AID 2523;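 active means response below a set limit, under 55% cells CD8-positive and vesicle-bound, and CD8 cells' 90th-percentile brightness under 279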;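 on vesicle binding response: mean PE anti-B7-1 fluorescence of CD8+ cells relative to row control; 100% = QL9-loaded vesicles with DMSO vehicle in the same plate row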); conditions: 2C mouse CD8+ T cells, at 7 µM, stronger effect = lower value; double positive events: measured here: CD8+/vesicle+ event percentage
# [7] = biological target: Integrin beta-1 (Homo sapiens) + Integrin alpha-4 (Homo sapiens) (UniProt P13612+P05556); assay: alpha4beta1 integrin LIBS antibody binding reduction – U937 cells, HUTS-21 mAb, flow cytometry, validation set, VLA-4 allosteric modulator project, pilot screen (AID 2674;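 active means inhibition above 50%, about 3 SD of the validation set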;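 further: antibody binding induced by the VLA-4 ligand LDV present at three times its Kd; 0% = LDV ligand with antibody and no compound and 100% = antibody without LDV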); conditions: HUTS-21 LIBS mAb binding, at 6.7 µM, stronger effect = higher value, binding induced by LDV ligand
# [8] = calorie-restriction mimetic ROS inhibitors, yeast – validation compound set, pilot screen (AID 2706;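 active means superoxide response below 65% of plate, a cut near 3 SD across the whole screen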;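 further: yeast exposed to compound for one week at 30 degrees C before staining; 100% = mean of all compound wells on the same plate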); conditions: S. cerevisiae aging, superoxide DHE fluorescence; at 10 µM; stronger effect = lower value
# [9] = biological target: Beta-adrenergic receptor kinase 1 (Homo sapiens) (UniProt P25098); assay: GRK2 binders displacing RNA aptamer, biochemical, validation, human GRK2, bead flow cytometry (AID 488806;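 active means aptamer binding inhibition above 30%, about 3 SD of noise from non-fluorescent compounds; inactive means inhibition at or below 30%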); conditions: bead-bound GRK2, FAM-aptamer displacement, at 10 µM, stronger effect = higher value
# [10] = biological target: Beta-2 adrenergic receptor (Homo sapiens) (UniProt P07550); assay: agonist-induced loss of surface beta2AR – cell-based, FAP fluorogen, flow cytometry, validation set, pilot screen (AID 504459;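 active means percent response above 42, roughly 3 SD of non-fluorescent test compounds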;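 further: agonist-driven loss of surface beta2AR via internalization measured by FAP dye flow cytometry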); conditions: Am2.2-beta2AR cells, at 10 µM, stronger effect = higher value
# [11] = biological target: AP-2 complex subunit beta (Homo sapiens) (UniProt P63010); assay: beta-arrestin/AP2 interaction blockers – biochemical, validation set, GST-AP2 beads, flow cytometry, pilot screen (AID 504541;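 active means inhibition above 54%, about 3 SD of non-fluorescent compounds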;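 further: AP2 carries R879A mutation and is captured from E. coli lysate; bead-bound FITC arrestin peptide fluorescence measuring arrestin peptide binding to AP2; 0% = DMSO wells and 100% = excess unlabeled arrestin peptide control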); conditions: FITC arrestin peptide, at 10 µM, stronger effect = higher value, AP2 beta2 appendage fragment, R879A mutant
# [12] = cytosolic pH regulators acting via V-ATPase – S. cerevisiae, pHLuorin, HTS validation (AID 504600; in the data active means response above about 15%;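 further: plate controls were DMSO for no effect and reference compound for full effect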); conditions: V-ATPase proton transport, at 10 µM, stronger effect = higher value
# [13] = tested on: anti-desmoglein-3 scFv antibody binding to human DSG3; assay: blockers of pathogenic pemphigus antibody–desmoglein-3 binding – biochemical, validation compound set, bead-based, flow cytometry, pilot screen (AID 588368;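 active means binding below the plate cutoff, the plate median minus 3 SD, with a reading above zero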;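 further: signal is the median channel fluorescence of bead-bound GFP antibody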); conditions: Protein G beads, DSG3-Fc, scFv-GFP binding, at 10 µM, stronger effect = lower value
# [14] = Nile Red efflux blockade in pump-expressing yeast – validation compound set, multiplex, phenotypic, pilot screen (AID 588506;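 active means efflux inhibition above 0.42, the validation set average plus 4 SD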;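 further: Nile Red retained in cells so higher fluorescence means more efflux inhibition; 0 = negative control wells and 1 = enniatin B 25 µM full block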); conditions: S. cerevisiae pump-expressing triplex, Nile Red efflux flow cytometry; at 10 µM; stronger effect = higher value; the pumps come from Candida albicans
# [15] = biological target: ATP-binding cassette sub-family B member 6 (Homo sapiens) (UniProt Q9NP58); assay: blockers of ABCB6-driven porphyrin uptake – K562-ABCB6 cells, flow cytometry, validation set, pilot screen (AID 588550); conditions: K562-ABCB6 porphyrin accumulation, 1 h, at 10 µM, stronger effect = higher value;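 further: 0% = DMSO wells and 100% = benzethonium chloride 70 µM positive control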
# [16] = AML differentiation inducers, ER-HoxA9 marrow cells – cell-based, GFP/MAC1 double positive, flow cytometry, validation set, primary screen (AID 588685;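 active means differentiation response of at least 50%, scaled between solvent and reference control, from cells with both markers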;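 further: compound exposure lasts four days before antibody staining and flow analysis; 0% = DMSO wells and 100% = 5 µM fulvestrant positive control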); conditions: stronger effect = higher value, normalized: vehicle 0, fulvestrant 100
# Chain of Integrin beta-1 (Homo sapiens) + Integrin alpha-4 (Homo sapiens) (P05556 whole entry, looked up): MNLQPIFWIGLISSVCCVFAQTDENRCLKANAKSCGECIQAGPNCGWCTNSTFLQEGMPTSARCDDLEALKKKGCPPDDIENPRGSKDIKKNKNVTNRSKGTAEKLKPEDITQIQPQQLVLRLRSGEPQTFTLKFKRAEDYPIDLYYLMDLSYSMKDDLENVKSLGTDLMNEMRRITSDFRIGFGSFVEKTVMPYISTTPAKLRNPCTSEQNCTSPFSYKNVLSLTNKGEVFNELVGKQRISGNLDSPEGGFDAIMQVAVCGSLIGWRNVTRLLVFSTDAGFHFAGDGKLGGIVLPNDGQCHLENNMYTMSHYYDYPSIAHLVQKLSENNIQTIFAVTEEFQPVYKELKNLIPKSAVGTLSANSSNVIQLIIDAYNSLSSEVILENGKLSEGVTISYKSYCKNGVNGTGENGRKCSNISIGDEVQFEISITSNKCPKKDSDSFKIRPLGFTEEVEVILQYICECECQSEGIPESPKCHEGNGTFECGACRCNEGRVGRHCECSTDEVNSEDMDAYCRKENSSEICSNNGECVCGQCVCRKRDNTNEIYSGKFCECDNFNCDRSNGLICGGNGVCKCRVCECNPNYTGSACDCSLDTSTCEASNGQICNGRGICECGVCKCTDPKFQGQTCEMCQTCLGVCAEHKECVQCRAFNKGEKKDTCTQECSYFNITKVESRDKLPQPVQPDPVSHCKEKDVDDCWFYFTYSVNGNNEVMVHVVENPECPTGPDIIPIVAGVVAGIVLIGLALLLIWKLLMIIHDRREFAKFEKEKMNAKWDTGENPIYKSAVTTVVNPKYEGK
# Chain of Integrin beta-1 (Homo sapiens) + Integrin alpha-4 (Homo sapiens) (P13612 whole entry, looked up): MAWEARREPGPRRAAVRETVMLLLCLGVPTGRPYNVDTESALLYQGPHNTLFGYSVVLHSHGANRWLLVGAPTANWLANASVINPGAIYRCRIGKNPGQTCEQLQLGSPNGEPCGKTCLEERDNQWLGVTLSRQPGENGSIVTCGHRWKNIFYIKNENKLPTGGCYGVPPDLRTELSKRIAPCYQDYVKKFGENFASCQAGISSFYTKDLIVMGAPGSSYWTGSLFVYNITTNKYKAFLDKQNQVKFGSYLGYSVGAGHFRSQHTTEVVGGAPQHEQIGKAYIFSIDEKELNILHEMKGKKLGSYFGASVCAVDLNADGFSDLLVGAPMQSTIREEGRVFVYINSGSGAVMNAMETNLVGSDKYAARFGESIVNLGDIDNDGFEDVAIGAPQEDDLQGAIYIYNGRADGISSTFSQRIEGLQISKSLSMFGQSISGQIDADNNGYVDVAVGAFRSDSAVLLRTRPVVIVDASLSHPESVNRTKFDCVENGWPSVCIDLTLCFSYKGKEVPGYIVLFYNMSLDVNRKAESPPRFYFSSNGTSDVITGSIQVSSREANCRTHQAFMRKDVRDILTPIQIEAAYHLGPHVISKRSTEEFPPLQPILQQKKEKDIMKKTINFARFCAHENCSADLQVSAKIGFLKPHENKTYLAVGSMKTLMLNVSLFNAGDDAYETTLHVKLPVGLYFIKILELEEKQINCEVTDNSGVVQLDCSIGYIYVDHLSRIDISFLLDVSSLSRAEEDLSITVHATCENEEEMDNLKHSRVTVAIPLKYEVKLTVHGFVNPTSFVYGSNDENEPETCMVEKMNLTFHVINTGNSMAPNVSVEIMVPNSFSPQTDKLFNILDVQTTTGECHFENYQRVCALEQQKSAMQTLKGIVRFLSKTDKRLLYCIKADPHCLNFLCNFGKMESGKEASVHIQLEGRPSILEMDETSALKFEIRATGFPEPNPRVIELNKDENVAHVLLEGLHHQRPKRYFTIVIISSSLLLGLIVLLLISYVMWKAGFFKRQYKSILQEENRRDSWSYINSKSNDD
# Chain of Beta-2 adrenergic receptor (Homo sapiens) (P07550 whole entry, looked up): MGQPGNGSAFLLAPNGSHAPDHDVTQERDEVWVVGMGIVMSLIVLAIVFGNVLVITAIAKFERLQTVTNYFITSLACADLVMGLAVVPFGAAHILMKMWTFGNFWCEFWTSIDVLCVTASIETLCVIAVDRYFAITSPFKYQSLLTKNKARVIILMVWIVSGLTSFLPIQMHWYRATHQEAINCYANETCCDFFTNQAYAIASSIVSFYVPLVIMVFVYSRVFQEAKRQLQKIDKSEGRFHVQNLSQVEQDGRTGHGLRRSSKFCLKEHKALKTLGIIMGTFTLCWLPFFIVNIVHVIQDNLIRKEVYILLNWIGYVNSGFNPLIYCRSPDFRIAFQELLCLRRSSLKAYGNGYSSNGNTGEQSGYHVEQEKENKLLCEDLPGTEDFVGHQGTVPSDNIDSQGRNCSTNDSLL
# Chain of ATP-binding cassette sub-family B member 6 (Homo sapiens) (Q9NP58 whole entry, looked up): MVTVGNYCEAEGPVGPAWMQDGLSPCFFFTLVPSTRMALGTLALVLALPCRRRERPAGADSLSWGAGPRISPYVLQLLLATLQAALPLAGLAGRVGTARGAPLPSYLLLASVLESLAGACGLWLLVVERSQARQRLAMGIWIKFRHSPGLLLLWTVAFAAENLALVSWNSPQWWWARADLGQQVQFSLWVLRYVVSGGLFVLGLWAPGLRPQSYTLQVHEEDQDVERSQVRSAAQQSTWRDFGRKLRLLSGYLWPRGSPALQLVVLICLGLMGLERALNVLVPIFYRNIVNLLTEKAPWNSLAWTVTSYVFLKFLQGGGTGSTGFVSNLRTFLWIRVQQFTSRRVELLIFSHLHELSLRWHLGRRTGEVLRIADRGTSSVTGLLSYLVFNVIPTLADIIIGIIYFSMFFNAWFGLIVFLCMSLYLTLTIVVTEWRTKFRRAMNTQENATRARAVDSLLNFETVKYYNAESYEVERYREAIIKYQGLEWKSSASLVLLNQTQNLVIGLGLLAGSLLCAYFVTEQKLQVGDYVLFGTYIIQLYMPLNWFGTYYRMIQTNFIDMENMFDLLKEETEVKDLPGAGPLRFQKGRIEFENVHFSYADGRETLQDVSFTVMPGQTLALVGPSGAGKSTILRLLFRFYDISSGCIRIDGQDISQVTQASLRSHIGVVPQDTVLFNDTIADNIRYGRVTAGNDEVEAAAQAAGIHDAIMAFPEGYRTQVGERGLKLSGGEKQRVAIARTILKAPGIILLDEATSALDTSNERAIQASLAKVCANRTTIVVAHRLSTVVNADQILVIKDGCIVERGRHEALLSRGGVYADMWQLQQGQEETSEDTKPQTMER
# Chain of Beta-adrenergic receptor kinase 1 (Homo sapiens) (P25098 whole entry, looked up): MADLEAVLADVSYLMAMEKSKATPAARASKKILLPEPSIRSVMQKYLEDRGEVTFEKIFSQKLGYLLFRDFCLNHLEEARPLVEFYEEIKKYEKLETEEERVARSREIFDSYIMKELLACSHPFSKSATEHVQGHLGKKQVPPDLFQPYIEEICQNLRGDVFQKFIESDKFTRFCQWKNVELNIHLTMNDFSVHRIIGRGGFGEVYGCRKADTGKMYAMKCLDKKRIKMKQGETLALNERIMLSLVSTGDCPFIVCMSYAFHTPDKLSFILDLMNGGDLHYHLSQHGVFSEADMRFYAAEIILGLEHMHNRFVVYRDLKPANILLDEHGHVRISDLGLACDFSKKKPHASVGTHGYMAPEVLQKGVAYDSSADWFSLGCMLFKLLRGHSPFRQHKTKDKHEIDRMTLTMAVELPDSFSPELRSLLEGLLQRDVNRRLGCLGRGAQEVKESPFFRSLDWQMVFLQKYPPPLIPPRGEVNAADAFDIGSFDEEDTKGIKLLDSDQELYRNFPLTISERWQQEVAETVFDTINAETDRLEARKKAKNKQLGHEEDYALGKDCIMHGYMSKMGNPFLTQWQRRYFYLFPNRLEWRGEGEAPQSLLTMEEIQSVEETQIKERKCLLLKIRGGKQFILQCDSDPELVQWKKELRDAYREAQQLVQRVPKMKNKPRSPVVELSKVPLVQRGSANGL
# Chain of AP-2 complex subunit beta (Homo sapiens) (P63010 whole entry, looked up, the tested form may be a part, one chain of several): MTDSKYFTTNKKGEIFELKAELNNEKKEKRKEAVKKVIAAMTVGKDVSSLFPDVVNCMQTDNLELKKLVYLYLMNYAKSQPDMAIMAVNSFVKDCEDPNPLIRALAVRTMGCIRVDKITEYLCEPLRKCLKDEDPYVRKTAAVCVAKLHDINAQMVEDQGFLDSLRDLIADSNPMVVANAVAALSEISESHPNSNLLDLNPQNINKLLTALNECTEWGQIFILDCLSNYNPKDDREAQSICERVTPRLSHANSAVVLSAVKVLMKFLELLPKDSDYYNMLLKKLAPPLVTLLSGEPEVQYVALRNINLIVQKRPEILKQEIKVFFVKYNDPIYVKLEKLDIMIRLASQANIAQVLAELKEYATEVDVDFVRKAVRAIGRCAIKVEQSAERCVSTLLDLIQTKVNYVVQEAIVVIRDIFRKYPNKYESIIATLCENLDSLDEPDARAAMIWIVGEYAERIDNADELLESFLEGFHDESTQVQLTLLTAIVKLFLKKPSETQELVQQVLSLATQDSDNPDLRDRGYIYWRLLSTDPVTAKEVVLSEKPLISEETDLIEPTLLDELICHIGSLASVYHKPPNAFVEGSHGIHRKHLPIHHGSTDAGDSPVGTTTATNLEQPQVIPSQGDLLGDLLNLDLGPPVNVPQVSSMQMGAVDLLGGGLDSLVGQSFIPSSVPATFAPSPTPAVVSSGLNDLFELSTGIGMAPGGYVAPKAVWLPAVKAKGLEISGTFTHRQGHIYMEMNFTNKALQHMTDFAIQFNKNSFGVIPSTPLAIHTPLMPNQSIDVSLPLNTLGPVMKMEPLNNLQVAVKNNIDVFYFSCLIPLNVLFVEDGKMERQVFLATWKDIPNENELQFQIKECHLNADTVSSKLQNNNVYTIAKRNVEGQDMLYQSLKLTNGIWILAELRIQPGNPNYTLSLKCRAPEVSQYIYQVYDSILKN
Structure (SMILES),percent of DMSO control GFP [1],GFP response vs DMSO [2],percent response of DMSO control [3],GFP response vs DMSO [4],"GFP response, % of DMSO [5]",double positive events [6],vesicle binding response [6],inhibition [7],superoxide response (% of plate) [8],aptamer binding inhibition [9],response [10],inhibition [11],response [12],binding (% of control) [13],efflux inhibition (fraction of control) [14],inhibition [15],differentiation response [16]
CC(=O)OCC(=O)[C@@]1(O)[C@H](C)C[C@H]2[C@@H]3CCC4=CC(=O)C=C[C@]4(C)[C@@]3(F)[C@@H](O)C[C@@]21C,97.2% (inactive),119% (inactive),107% (inactive),80.9% (inactive),91.7% (inactive),59.3%,192% (inactive),12.3% (inactive),108% (inactive),-2% (inactive),-2.19% (inactive),-11.7% (inactive),2.51% (inactive),99.4% (inactive),-0.35 (inactive),9% (inactive),-3.28% (inactive)
CCCCOc1cc(C(=O)NCCN(CC)CC)c2ccccc2n1,94.8% (inactive),128% (inactive),106% (inactive),79.8% (inactive),92.8% (inactive),48.4% and 71.1%,187% (inactive) and 185% (inactive),13.8% (inactive) and 14.2% (inactive),88.6% (inactive) and 105% (inactive),-2% (inactive) and -3% (inactive),-3.62% (inactive),-5.17% (inactive) and -1.67% (inactive),-31% (inactive) and -1.46% (inactive),145% (inactive) and 101% (inactive),0.03 (inactive) and 0.09 (inactive),11% (inactive) and 10% (inactive),7.87% (inactive) and 9.01% (inactive)
CC1(C)S[C@@H]2[C@H](NC(=O)[C@H](N)c3ccccc3)C(=O)N2[C@H]1C(=O)O,94.2% (inactive) and 101% (inactive),112% (inactive) and 102% (inactive),110% (inactive) and 102% (inactive),73.2% (inactive) and 108% (inactive),93.1% (inactive) and 112% (inactive),68.4% and 59.6%,234% (inactive) and 191% (inactive),6.46% (inactive) and 15.1% (inactive),95.9% (inactive) and 95% (inactive),4% (inactive) and 7% (inactive),-4.57% (inactive) and -17.9% (inactive),0.2% (inactive) and -9.24% (inactive),4.43% (inactive) and -37.5% (inactive),108% (inactive) and 102% (inactive),,4% (inactive) and 0% (inactive),-1.64% (inactive) and -7.94% (inactive)
Cn1c(=O)c2c(ncn2CCO)n(C)c1=O,102% (inactive),112% (inactive),116% (inactive),88.6% (inactive),101% (inactive),63.6%,250% (inactive),-32.3% (inactive),98.5% (inactive),-2% (inactive),15.1% (inactive),-1.93% (inactive),0.08% (inactive),106% (inactive),-0.17 (inactive),6% (inactive),1.64% (inactive)
CC1(C)CC(O)(CNCc2ccc3c(c2)OCO3)CCO1 (stereo not given),103% (inactive),102% (inactive),101% (inactive),106% (inactive),105% (inactive),66.2%,192% (inactive),15.9% (inactive),104% (inactive),1% (inactive),-24.4% (inactive),44.7% (inactive),-2.49% (inactive),104% (inactive),-0.04 (inactive),2% (inactive),0.92% (inactive)
O=c1[nH]c(=O)n([C@H]2C[C@H](O)[C@@H](CO)O2)cc1C(F)(F)F,103% (inactive),101% (inactive),97.8% (inactive),94% (inactive),94.8% (inactive),58.6%,48.9% (inactive),-11.9% (inactive),108% (inactive),1% (inactive),-1.49% (inactive),13.9% (inactive),-1.8% (inactive),100% (inactive),0.02 (inactive),1% (inactive),-1.71% (inactive)
CCOc1ccc2ccccc2c1C(=O)N[C@@H]1C(=O)N2[C@@H]1SC(C)(C)[C@@H]2C(=O)O,101% (inactive),112% (inactive),93.1% (inactive),85.5% (inactive),97.5% (inactive),67.6%,994% (inactive),-3.57% (inactive),108% (inactive),2% (inactive),1.55% (inactive),17.1% (inactive),0.05% (inactive),95.5% (inactive),0.14 (inactive),8% (inactive),11% (inactive)
C[C@H]1O[C@@H](O[C@H]2[C@@H](O)C[C@H](O[C@H]3[C@@H](O)C[C@H](O[C@H]4CC[C@@]5(C)[C@H](CC[C@@H]6[C@@H]5C[C@@H](O)[C@]5(C)[C@@H](C7=CC(=O)OC7)CC[C@]65O)C4)O[C@@H]3C)O[C@@H]2C)C[C@H](O)[C@@H]1O,100% (inactive),105% (inactive),95.5% (inactive),93.7% (inactive),93.7% (inactive),62.7%,151% (inactive),11% (inactive),90.7% (inactive),-2% (inactive),12.4% (inactive),-11.4% (inactive),1.64% (inactive),103% (inactive),-0.07 (inactive),-10% (inactive),5.67% (inactive)

# Reference: PubChem BioAssay
